PfM18AAP inh – PfM18AAP inhibitors, malaria aminopeptidase, primary screen, biochemical, QFRET, recombinant enzyme | M18 aspartyl aminopeptidase (Plasmodium falciparum 3D7) | H-Glu-NHMec fluorogenic cleavage | inhibition, % at 7.35 µM | 290,000 compounds, 1.2% hits | AID 1822, 2009;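 active = inhibition above the campaign mean inhibition over all tested compounds plus 3 SD, cut at about 28% in these data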;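 note: 0% = plate median of test compound wells and 100% = 2 mM ZnCl2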
PolyA inhibitor – polyadenylation inhibitors in yeast reporter cells, primary screen, luminescence, S. cerevisiae; S. cerevisiae SKY197-pL101 polyadenylation reporter, beta-gal luminescence; efflux-impaired pdr1/pdr3 knockout yeast; score 100 = 6 SD above DMSO; 300,000 compounds, 0.02% hits; AID 1875, 2009; activity score, % at 12 µM;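 active = lowest replicate activity score at least 50, where 100 means six control SD above control mean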;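 note: yeast exposed to compound for 9 h at 30 °C; higher score means more reporter readthrough which indicates perturbed polyadenylation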
IDE cell activ – human IDE activators in live cells, primary screen, fluorescence polarization, HEK cells, FAbeta-B substrate; FAbeta-B cleavage; 0% vehicle, 100% cell-free pure enzyme wells; activation, % at 5.96 µM; 340,000 compounds, 0.073% hits;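 active = activation above the mean of all tested compounds plus 3 SD, set per screening campaign, cut at about 17% in these data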
CaV13 ICDI inh – Primary screen for inhibitors of IQ motif and Ca2+-dependent inactivation inhibitor domain binding in CACNA1D, Förster resonance energy transfer in living cells, …; inhibition, % at 12.3 µM; HEK cells, CFP/YFP FRET ICDI-IQ, plate reader, 10 min; percent FRET-ratio fall versus neutral wells; AID 743397; 340,000 compounds, 0.098% hits;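 active = mean replicate inhibition of at least 30% and at least 1% of replicates passing that level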;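 note: 0% = median of the neutral control wells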
IDE inh – human IDE inhibitors in live cells, primary screen, fluorescence polarization, HEK cells, FAbetaB substrate; Insulin-degrading enzyme (Homo sapiens), P14735; inhibition, % at 5.59 µM; FAbetaB cleavage; 320,000 compounds, 0.41% hits;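 active = percent inhibition above the average of all tested compounds plus 3 SD, set per screening campaign, cut at about 16% in these data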;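 note: IDE supplied by intact live HEK cells; FP after avidin binding of uncleaved biotin substrate so inhibition keeps polarization high; 0% = DMSO wells and 100% = 60 µM reference IDE inhibitor Ii1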
ALR H2O2 inh – inhibitors of human ALR sulfhydryl oxidase, primary screen, biochemical, H2O2 detection, HRP-luminol luminescence, single point; FAD-linked sulfhydryl oxidase ALR (Homo sapiens), P55789; purified ALR, DTT oxidation; inhibition, % (no concentration beside the values); 290,000 compounds, 3.8% hits;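 active = mean replicate inhibition above about 79%, with every replicate also reaching it, limit read from the data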
Target sequence (P55789 whole entry, looked up): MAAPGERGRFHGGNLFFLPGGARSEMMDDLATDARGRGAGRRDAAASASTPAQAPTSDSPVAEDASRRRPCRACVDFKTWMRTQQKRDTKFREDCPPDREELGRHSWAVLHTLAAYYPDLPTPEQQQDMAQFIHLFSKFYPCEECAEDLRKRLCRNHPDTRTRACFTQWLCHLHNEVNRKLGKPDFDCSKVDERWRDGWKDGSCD
An asterisk follows results filed as active; x = no result given. A selection: hits, their analogues and other compounds. The true share with any hit is near 4.1%.

SMILES | PfM18AAP inh | PolyA inhibitor | IDE cell activ | CaV13 ICDI inh | IDE inh | ALR H2O2 inh
Nc1cccc(C(=O)Nc2ccc(N)cc2Cl)c1 | 9 | -8 | -2 | -8 | 0 | 99*
N#C/C(=C\c1cccnc1)C(=O)Nc1cccc(Cl)c1 | 3 | 4 | 0 | -3 | 3 | 88*
N#C/C(=C\c1cccc([N+](=O)[O-])c1)C(=O)Nc1cccnc1 | 3 | 6 | 1 | 2 | -1 | 97*
Cc1c(C(=O)NC2=NCCS2)oc2ccccc12 | 5 | -3 | 2 | -7 | -2 | 97*
CC(Sc1n[nH]c(-c2ccccc2)n1)C(=O)c1c(N)n(C)c(=O)n(C)c1=O (stereo unspecified) | x | -19 | 2 | -3 | 2 | -3
CCn1c(=O)n(CC)c2cc(N3CCCC3)c(NC(=O)c3ccccc3C)cc21 | 19 | -12 | 4 | -6 | 2 | 99*
CCc1nc2c(OCC(=O)c3ccc(Cl)cc3Cl)cccn2c1N(C)C(=O)c1cccs1 | x | x | x | -12 | x | x
COc1cccc(C(=O)Nc2cc(Cl)c(O)c(Cl)c2)c1 | 5 | 6 | 2 | -6 | 5 | 89*
COc1cccc(C(=O)NNC(=O)CCN2CCN(c3ccccc3)CC2)c1 | x | x | -1 | -6 | 3 | 86*
CC1=C(C)/C(=N\OC(=O)/C=C/c2ccccc2)C=CC1=O | -1 | 0 | 0 | -5 | -1 | 87*
NC(=O)c1c(NC(=O)Cc2ccccc2)sc2c1CCN(Cc1ccccc1)C2 | 6 | -6 | 1 | 40* | -1 | x
O=C(Nc1ccncc1)c1cc(S(=O)(=O)N2CCCC2)ccc1Cl | x | x | 3 | -2 | 0 | -18
Cc1cccc(NCc2ccc([N+](=O)[O-])s2)c1 | 3 | 2 | 5 | -2 | 4 | 98*
Cc1cc(C)c2nc(N3C(=O)C(O)=C(C(=O)c4ccco4)C3c3ccco3)sc2c1 (stereo unspecified) | 26 | 2 | -3 | -7 | -1 | 98*
CCNc1cc(S(=O)(=O)C(F)(F)F)ccc1N | 9 | -4 | 0 | -5 | 3 | x
O=C(N/N=C/c1ccc(O)c(O)c1)C1CC1 | x | 8 | x | -5 | -3 | 99*
CCc1ccc(-c2nc(CS(=O)CC(=O)NCc3ccc4c(c3)OCO4)c(C)o2)cc1 (stereo unspecified) | 11 | -4 | 4 | -16 | -1 | 99*
COc1ccc(-c2csc(NC(=O)CSc3n[nH]c(C)n3)n2)cc1 | 0 | 6 | 3 | -3 | 1 | x
COc1ccc(C2C=C(C34CC5CC(CC(C5)C3)C4)NC(=S)N2)cc1 (stereo unspecified) | 5 | -8 | 7 | -4 | 1 | -3
Cn1c(SCC(=O)CC(=O)Nc2ccccc2)nnc1-c1ccc(O)cc1 | -1 | -3 | -1 | -8 | -1 | x
NC(=O)Nc1ccc(C(=O)OCC(=O)N2CCCC2=O)cc1 | x | x | 1 | -2 | 7 | -1
O=C(C1CCN(S(=O)(=O)c2cc(Cl)ccc2Cl)CC1)N1CCOCC1 | -13 | -8 | 2 | -4 | 2 | 0
O=C(NNC(=O)c1ccc(Br)s1)NC1CCCCC1 | 28* | 8 | 3 | -2 | x | -17
C=CCn1c(COc2ccc(F)cc2)nnc1SC(C)C(=O)NCC1CCCO1 (stereo unspecified) | x | x | -6 | -3 | 0 | -6
COc1ccccc1NCCC(=O)OCC(=O)Nc1cc([N+](=O)[O-])ccc1F | x | x | 7 | -6 | 4 | 93*
Nn1cc(-c2ccccc2)nc1SCC(=O)Nc1cccc(S(N)(=O)=O)c1 | 6 | 7 | 6 | -2 | 3 | 99*
Cc1ccccc1OCC(=O)Nc1ccccc1C(=O)N1CCCCC1 | 1 | -10 | 4 | x | -1 | 86*
CCSc1nc(-c2ccccc2)c(C#N)c(=O)[nH]1 | 5 | 15 | -1 | -6 | 0 | 10
